Data as given in PubChem BioAssay (EPA / NIEHS).
Results filed as inconclusive are left out. Activity calls are given as the source filed them. The calls were made as follows: active = hit-call score of the fitted dose curve at least 0.9, where 1 is the maximum; inconclusive = response in the unintended direction; inactive = score below 0.9.

Experiments:
[1] = target: Cellular tumor antigen p53 (Homo sapiens) (UniProt P04637); experiment: TOX21_p53_BLA_p2_ratio: Tox21 HCT-116 p53 Agonism Beta-lactamase Assay, Ratio, Phase 2 (AID 2283592)
In short: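 An inducible beta-lactamase reporter in HCT116 cells signals p53 pathway activation. After 16 h chemical exposure at 37C, cells load CCF4-AM substrate for 2 h at room temperature; activity is the cleaved/uncleaved emission ratio relative to DMSO.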

[2] = target: Cellular tumor antigen p53 (Homo sapiens) (UniProt P04637); experiment: TOX21_p53_BLA_p3_ratio: Tox21 HCT-116 p53 Agonism Beta-lactamase Assay, Ratio, Phase 3 (AID 2283596)
In short: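 HCT116 p53-bla cells (4000/well) given compound in DMSO (217-fold dilution) after 5 h, incubated 16 h at 37C. CCF4-AM substrate 2 h at room temperature; 460/530 nm emission ratio, gain fitted against DMSO.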

[3] = target: Cellular tumor antigen p53 (Homo sapiens) (UniProt P04637); experiment: TOX21_p53_BLA_p5_ratio: Tox21 HCT-116 p53 Agonism Beta-lactamase Assay, Ratio, Phase 5 (AID 2283599)
In short: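 Beta-lactamase reporter ratio (blue 460 nm over green 530 nm, 405 nm excitation) after 2 h CCF4-AM loading, in HCT-116 cells exposed 16 h at 37 C to compounds pinned at 217-fold dilution. Increases relative to DMSO baseline scored.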

[4] = target: Cellular tumor antigen p53 (Homo sapiens) (UniProt P04637); experiment: TOX21_p53_BLA_p4_ratio: Tox21 HCT-116 p53 Agonism Beta-lactamase Assay, Ratio, Phase 4 (AID 2283601)
In short: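 Signal is the blue/green (460nm/530nm) ratio of cleaved versus uncleaved CCF4-AM substrate, read after 2 h substrate loading. Cells were HCT116 carrying the p53-responsive beta-lactamase reporter, dosed 16 h at 37C, 5% CO2; CellTiter-Glo measured in parallel.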

[5] = TOX21_TRB_BLA_Antagonist_Followup_viability: Viability Assessment in the Tox21 Thyroid Hormone Receptor beta Antagonism Beta-lactamase (BLA) Follow-Up Assay (AID 2283961)
In short: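 Cytotoxicity is measured in parallel with the antagonist-mode TRβ beta-lactamase screen, using ATP-coupled luciferase luminescence. Engineered HEK293T cells are treated for 18 h with 11-point compound series in triplicate.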

[6] = TOX21_TR_RXR_BLA_Antagonist_Followup_viability: Viability Assessment in the Tox21 Thyroid Hormone Receptor beta Retinoid X Receptor alpha (RXRa) Antagonism Beta-lactamase (BLA) Follow-Up Assay (AID 2283979)
In short: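 Follow-up compounds (11 concentrations, triplicate) were incubated 16 h at 37C/5% CO2 with HEK293T RXRa-bla cells seeded at 2,500/well in charcoal-stripped-serum medium. ATP content by CellTiter-Glo luminescence gave viability; curves fitted in both directions against DMSO.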

[7] = TOX21_p53_BLA_p5_viability: Viability Assessment in the Tox21 HCT-116 p53 Agonism Beta-lactamase Assay, Phase 5 (AID 2283600)
In short: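 Counter-readout for cytotoxicity: ATP-dependent luminescence from CellTiter-Glo, read in the beta-lactamase wells after 30 min at RT, following a 16 h compound exposure at 37C.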

[8] = TOX21_p53_BLA_p4_viability: Viability Assessment in the Tox21 HCT-116 p53 Agonism Beta-lactamase Assay, Phase 4 (AID 2283597);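 also: hits lower the luminescence signal meaning cytotoxicity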
In short: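 Compound exposure of HCT116 cells lasts 16 h at 37C, 5% CO2, with DMSO stocks diluted 217-fold. Cellular ATP is then quantified by CellTiter-Glo luminescence after 30 min at room temperature.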

PGR (gene 5241) = PGR (gene 5241) (UniProt P06401); experiment: TOX21_PR_BLA_Followup_Antagonist_ratio: Tox21 HEK293 Progesterone Receptor (PR) Antagonism Beta-lactamase Follow-Up Assay, Ratio (AID 2283934)
In short: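 HEK293T PR-UAS-bla, 2% CS-FBS; 6 hr plating, then cpd + R5020 (1 nM final), 16 hr 37C/5% CO2. B/G FRET substrate 2 h RT. Ratio ch2/ch1 vs DMSO; CellTiter-Glo viability multiplexed, autofluorescence checked.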

[9] = TOX21_PR_BLA_Followup_Agonist_viability: Viability Assessment in the Tox21 HEK293 Progesterone Receptor (PR) Agonism Beta-lactamase Follow-Up Assay (AID 2283935);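 also: signal loss means lower viability so actives are cytotoxic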
In short: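 HEK293T PR-UAS-bla, 3,000 cells/well, 2% CS-FBS; 6 hr pre-incubation; cpd in DMSO, 16 hr 37C; LiveBLAzer 2 hr RT, then CellTiter-Glo 30 min RT, luminescence. Decrease = lost viability.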

[10] = TOX21_PR_LUC_Followup_Antagonist_viability: Viability Assessment in the Tox21 HEK293 Progesterone Receptor (PR) Antagonism Luciferase Follow-Up Assay (AID 2283940)
In short: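 Multiplexed viability counter-screen: after 5 days in charcoal-stripped-FBS medium, HEK293-PR-A-luc cells are plated, pinned with DMSO-dissolved compounds for 16 h at 37C, and ATP content is quantified luminescently via CellTiter-Glo.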

[11] = TOX21_PR_LUC_Followup_Agonist_viability: Viability Assessment in the Tox21 HEK293 Progesterone Receptor (PR) Agonism Luciferase Follow-Up Assay (AID 2283941);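 also: loss of signal means cytotoxicity so actives lower viability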
In short: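 Cells were kept 5 days in charcoal-stripped serum medium before plating HEK293-PR-A-luc at 3,000 cells/well. After 5 h they received DMSO-dissolved compound and incubated 16 h at 37C. Viability was taken from CellTiter-Glo ATP luminescence.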

Measured: outcome

Cellular tumor antigen p53 (Homo sapiens), sequence (P04637 whole entry, looked up): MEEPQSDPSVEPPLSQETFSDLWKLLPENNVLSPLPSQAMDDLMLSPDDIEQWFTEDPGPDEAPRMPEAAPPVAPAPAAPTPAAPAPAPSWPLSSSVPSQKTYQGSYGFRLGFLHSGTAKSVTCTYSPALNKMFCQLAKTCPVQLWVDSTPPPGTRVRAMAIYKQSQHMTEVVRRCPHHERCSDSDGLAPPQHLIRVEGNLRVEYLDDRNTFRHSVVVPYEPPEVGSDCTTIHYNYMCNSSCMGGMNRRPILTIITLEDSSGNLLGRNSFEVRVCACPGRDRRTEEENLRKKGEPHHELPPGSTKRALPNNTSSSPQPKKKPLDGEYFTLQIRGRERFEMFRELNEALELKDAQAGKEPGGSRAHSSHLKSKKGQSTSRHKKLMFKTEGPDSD
PGR (gene 5241), sequence (P06401 whole entry, looked up): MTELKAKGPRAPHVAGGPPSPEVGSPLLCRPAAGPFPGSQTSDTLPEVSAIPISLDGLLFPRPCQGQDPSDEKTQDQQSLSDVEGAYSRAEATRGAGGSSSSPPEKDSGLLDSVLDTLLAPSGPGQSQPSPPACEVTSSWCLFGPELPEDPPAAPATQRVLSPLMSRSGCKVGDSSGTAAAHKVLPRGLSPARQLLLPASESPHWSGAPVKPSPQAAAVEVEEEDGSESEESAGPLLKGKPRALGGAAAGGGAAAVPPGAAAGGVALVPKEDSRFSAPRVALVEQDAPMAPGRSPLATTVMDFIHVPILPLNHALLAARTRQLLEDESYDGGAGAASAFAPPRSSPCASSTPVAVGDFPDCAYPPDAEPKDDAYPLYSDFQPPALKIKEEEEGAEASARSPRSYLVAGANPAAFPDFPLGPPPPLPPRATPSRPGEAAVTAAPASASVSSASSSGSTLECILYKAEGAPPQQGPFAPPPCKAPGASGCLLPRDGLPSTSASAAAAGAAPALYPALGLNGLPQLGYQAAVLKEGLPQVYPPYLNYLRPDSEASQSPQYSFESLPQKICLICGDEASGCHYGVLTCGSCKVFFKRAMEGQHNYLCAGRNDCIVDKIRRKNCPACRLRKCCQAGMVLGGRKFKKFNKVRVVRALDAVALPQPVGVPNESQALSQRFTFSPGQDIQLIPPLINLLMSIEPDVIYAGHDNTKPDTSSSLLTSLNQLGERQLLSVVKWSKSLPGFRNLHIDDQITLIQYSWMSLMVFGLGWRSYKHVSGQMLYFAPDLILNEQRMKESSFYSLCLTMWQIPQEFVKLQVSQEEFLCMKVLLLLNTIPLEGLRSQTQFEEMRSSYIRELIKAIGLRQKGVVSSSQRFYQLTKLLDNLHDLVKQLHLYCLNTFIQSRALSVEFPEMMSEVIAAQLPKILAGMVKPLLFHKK

CCOC(=O)C1=C[C@]2(CC)CCCN3CCc4c(n1c1ccccc41)[C@@H]32
inactive: [1] | [2] | [3] | [4] | [5] | [6]

Cc1cc(OI)c(C(C)C)cc1-c1cc(C(C)C)c(OI)cc1C
inactive: [1] | [2] | [4]

CC(=O)CCC=C(C)CC/C=C(\C)CC/C=C(\C)CCC=C(C)C
inactive: [1] | [2] | [4]

O=C(CO)[C@@H](O)[C@H](O)[C@@H](O)CO
inactive: [1] | [2] | [7]

CCCCCO
inactive: [1] | [2] | [4]

O=C(O)c1ccc(O)cc1O
inactive: [1] | [8] | [3] | [4]

C#CCN[C@@H]1CCc2ccccc21
inactive: [1] | [8] | [3] | [4]

C1=CCC2CC=CC2C1 (centres undefined)
inactive: [1] | [8] | [3]

COc1cc2c(cc1OC)[C@@H](c1ccccc1)CN(C)CC2
inactive: [1] | [8] | [3] | [4]

CCN(CC)CCOC(=O)C1(c2ccccc2)CCCC1
inactive: [1] | [8] | [3] | [4]

O=C(OC1C[C@@H]2CC3C[C@H](C1)N2CC3=O)c1c[nH]c2ccccc12 (some centres undefined)
inactive: [1] | [8] | [7]

CCc1ccc(C(=O)C(C)CN2CCCCC2)cc1 (centres undefined)
inactive: [1] | [8] | [3] | [7]

CCn1ccnc1CC1COc2ccccc2O1 (centres undefined)
inactive: [1] | [8] | [3] | [7] | [4]

CC(=O)NC(=O)c1ccccc1O
inactive: [1] | [8] | [3] | [7] | [4]

Cl/C(=C\n1cncn1)c1ccc(Cl)cc1Cl
not listed: [2] | [5] | [6]
inactive: all other assays above

COc1ccc(C=NNC(=O)c2ccncc2)c(C(=O)O)c1OC
inactive: [1] | [8] | [3] | [7] | [4]

Cc1cc(NC(=O)C2=C(O)c3ccccc3S(=O)(=O)N2C)no1
inactive: [1] | [8] | [3] | [7] | [4]

Nc1ccc2cc(S(=O)(=O)O)ccc2c1
inactive: [1] | [8] | [3] | [4]

CCCCCCCCCCCCCCCCCC(=O)OCCO
inactive: [1] | [8] | [3] | [7] | [4]

CN1CC(=O)N=C1N
inactive: [1] | [8] | [3]

CCCn1c(=O)[nH]c(=O)c2[nH]cnc21
inactive: [1] | [8] | [3] | [7] | [4]

O=C1CC[C@H](C(=O)N2CCCCC2)N1
inactive: [1] | [8] | [3] | [7] | [4]

CN(C)CC[C@@H](c1ccc(Cl)cc1)c1ccccn1
inactive: [1] | [8] | [3] | [4]

C[C@@H]1CC[C@@]2(OC1)O[C@H]1C[C@H]3[C@@H]4CC[C@H]5C[C@@H](O)CC[C@]5(C)[C@H]4CC(=O)[C@]3(C)[C@H]1[C@@H]2C
inactive: [1] | [8] | [3] | [7] | [4]

CC(C)=CC(C)(C)C
inactive: [1] | [8] | [3] | [7] | [4]
